# Screening results as filed in PubChem.
# Sfp inh – qHTS Assay for Inhibitors of Bacillus subtilis Sfp phosphopantetheinyl transferase (PPTase) | Potency, µM, without a hit: largest response in the series, negative = inhibition, hits mostly inhibitors | 4'-phosphopantetheinyl transferase ffp (Bacillus subtilis), Q9F4F7 | 310,000 compounds, 3.5% hits | Biochemical Sfp PPTase activity, qHTS;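 further: the enzyme is Sfp with the accession as filed and its product quenches rhodamine fluorescence; 0% = enzyme reaction without inhibitor and -100% = no enzyme wells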
#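 Step 1, compound plus 15 nM Sfp-PPTase, 15 min, room temperature. Step 2, add rhodamine-CoA (5 uM) and BHQ-2-YbbR (12.5 uM). Step 3, read 525/598 nm fluorescence at 0 and 30 min.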
# BAZ2B inh – qHTS Assay for Inhibitors of BAZ2B. Bromodomain adjacent to zinc finger domain protein 2B (Homo sapiens), Q9UIF8. AlphaScreen BAZ2B-H3K14Ac peptide displacement. Potency, µM (titrated, usually from 114 µM), inactives show at the top dose activity change, negative = inhibition, hits mostly inhibitors. 360,000 compounds, 4.4% hits. AID 504333, 2011; further: on the % scale 0 is the no-effect control and ±100 the full control effect; nearly all actives have a fitted effect of over 60% in size
#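 AlphaScreen displacement of biotin-H3(5-23)K14Ac peptide (50 nM final) from BAZ2B (50 nM final) in PBS pH 7.4, 0.01% Tween-20; complex preformed 30 min RT, then compounds (top 110 uM) 30 min RT, beads 20 min dark.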
# JMJD2A Tudor inh – qHTS Assay for Inhibitors of JMJD2A-Tudor Domain | Lysine-specific demethylase 4A (Homo sapiens), O75164 | AlphaScreen JMJD2A-Tudor / H3K4me3 peptide binding | Potency, µM (top dose mostly 114 µM), for the others: top-dose activity change, negative = inhibition, most hits filed as inhibitors | 390,000 compounds, 4.4% hits; further: on the % scale 0 is the no-effect control and ±100 the full control effect; nearly all actives have a fitted effect of over 50% in size
# L3MBTL1 block – qHTS Assay for the Inhibitors of L3MBTL1 | Lethal(3)malignant brain tumor-like protein 1 (Homo sapiens), Q9Y468 | AlphaScreen L3MBTL1–H3K9me1 peptide binding | 230,000 compounds, 0.66% hits | Potency, µM (highest dose often 57.1 µM), for the others: top-dose activity, negative = inhibition, hits mostly inhibitors; further: on the % scale 0 is the no-effect control and ±100 the full control effect; nearly all actives have a fitted effect of over 60% in size
#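 Read-out is AlphaScreen signal from streptavidin donor and nickel chelate acceptor beads (10 ug/mL final each) bridging L3MBTL1 (50 nM) and biotinylated K9-monomethylated H3(1-15) peptide (75 nM), after 30 min compound exposure at room temperature.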
# HP1b binding inh – HTS for Inhibitors of HP1-beta Chromodomain Interactions with Methylated Histone Tails; Chromobox protein homolog 1 (Homo sapiens), P83916; 390,000 compounds, 0.56% hits; AlphaScreen HP1-beta / biotin-H3K9me3 peptide binding; Potency, µM (top dose mostly 114 µM), without a hit: top-dose activity change, negative = inhibition, hits mostly inhibitors; further: nearly all actives have a fitted effect of over 70% in size
#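 HP1-beta protein (50 nM final) preincubated 30 min at room temperature with biotinylated H3(1-18)K9me3 peptide (50 nM) in PBS pH 7.4, 0.01% Tween-20, then compound added for 30 min. AlphaScreen streptavidin donor/nickel chelate acceptor beads (10 ug/mL final), 30 min dark, luminescence read.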
# G9a block – qHTS Assay for Inhibitors of Histone Lysine Methyltransferase G9a; Potency, µM (series often up to 102 µM), for the others: top-dose activity, negative = inhibition, hits mostly inhibitors; AID 504332, 2011; 350,000 compounds, 8.8% hits; G9a H3K9 monomethylation, AlphaScreen, 2 h; further: on the % scale 0 is the no-effect control and ±100 the full control effect; nearly all actives have a fitted effect of over 75% in size
#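 Quantitative HTS format: methyltransferase activity on a biotin-tagged H3K9 peptide is measured by AlphaScreen, using a rabbit anti-monomethyl-H3K9 antibody with streptavidin donor and anti-IgG acceptor beads. Final levels are 20 nM enzyme, 500 nM peptide, 20 uM SAM; 2 h RT.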
# * marks the source's active call; other numbers are inactive results; ? = inconclusive; . = not tested or not shown; [ ] = another dose, or the depositor's remark. Sampled rows, rich in hits. Any-hit rate of the full collection: about 12%. The call rests on the fitted dose curve; in most records, active means well fitted curve in the direction sought with a large enough effect; inconclusive means small, poorly fitted or top-dose-only effect, or another doubt; inactive means no such curve, though single readings can be large; an effect the other way counts as inactive or inconclusive. Potency means the concentration at half of the fitted maximal effect.
SMILES,Sfp inh,BAZ2B inh,JMJD2A Tudor inh,L3MBTL1 block,HP1b binding inh,G9a block
CCCc1nn(-c2ccccc2)c2c1C(c1cccs1)C(C#N)=C(N)O2 (centres undefined),3%,40µM*,?,-29%,-27%,?
C[C@@H](C(=O)NC1CCN(Cc2ccccc2)CC1)N1C(=O)N2CCc3c([nH]c4ccccc34)[C@@]2(C)C1=O,4%,?,?,-12%,-11%,-17%
COC(CNC(=O)c1ccc(Cn2c(=S)[nH]c3cc4c(cc3c2=O)OCO4)cc1)OC,15%,?,22µM*,-19%,26%,?
CCCNC(=O)c1cccc(Cn2cc(Br)c([N+](=O)[O-])n2)c1,9%,-1%,2%,1%,24%,-11%
Cc1nn(C)c(-c2n[nH]c(=S)n2Cc2ccco2)c1Cl,-16%,-11%,22µM*,-4%,11%,6.3µM*
Clc1ccc(-c2cnnc(-c3ccccn3)n2)cc1,.,.,10µM*,3.2µM*,31%,.
Cc1ccc(Nc2nc(-c3c(C)n(C)n(-c4ccccc4)c3=O)c(C)s2)cc1,-2%,?,?,-2%,6%,50µM*
CCN(CC)c1ccc(/C=N/Nc2nn[nH]n2)cc1,40µM*,?,-19%,-14%,28%,?
Cc1cc(=O)[nH]c(NN=C2CCCCC2C)n1 (centres undefined),.,.,0.89µM*,.,-24%,.
CCC(C(=O)Nc1nc(C)c(C)s1)c1ccccc1 (centres undefined),50µM*,50µM*,-23%,-7%[2.29 µM],11%,-8%[0.501 µM]
COc1ccc(C(=O)NC(=S)NNC(=O)c2c(-c3ccccc3)noc2C)cc1OC,27%,-10%,-28%,0%,6%,32µM*
COCCN(C(=O)CCl)C(C(=O)NC1CCCCC1)c1ccccc1C (centres undefined),7%,7%,-10%,13%,37%,2%[59 µM]
CCC(=O)OC1=C(C(C)=O)N(Cc2ccccc2)S(=O)(=O)c2ccccc21,.,-30%,50µM*,.,28%,?
O=C(O)c1ccc(N=Cc2c(O)ccc3ccccc23)cc1,0%,-5%,?,-14%,15%,1.1µM*
O=C1CS/C(=N/N=C\c2ccn[nH]2)N1,56µM*,50µM*,-21%,.,17%,.
CCOC(=O)C1=C(C)NC(SC)=C(C#N)C1CC(C)C (centres undefined),3%,19%,10%,19%,47%,-7%[12.7 µM]
O=[N+]([O-])c1ccc2nc(NCCCO)nc(-c3ccccc3)c2c1,?,-4%,?,-1%,?,0%[59 µM]
Cc1csc(NC(=O)C(Cc2ccccc2)n2cccc2)n1 (centres undefined),-15%,?,?,?,-21%,45µM*
CC1CCCCN1S(=O)(=O)c1ccc(C(=O)N(CCCN(C)C)c2nc3ccc(Br)cc3s2)cc1 (centres undefined),50µM*,?,45µM*,.,-17%,.
COc1ccc(CNC(=O)C/C(C)=N/NC(=O)c2cnccn2)cc1,?,?,-15%,-9%,11%,?
COCc1ccc(C(=O)NCC2(N3CCCCC3)CCCCC2)cc1,-23%,79µM*,13µM*,.,5%,?
COc1cc(/C=N/NC(=O)CSc2n[nH]c(=O)[nH]c2=O)cc(OC)c1O,5%,2%,-3%,.,27%,35µM*
O=C1SC(Nc2ccc(Cl)cc2)C(=O)N1Cc1ccccc1 (centres undefined),.,15%,8%,.,75%,-43%[59 µM]
CN1CCN(CCCN(Cc2ccco2)C(=S)Nc2ccc(Cl)cc2)CC1,14%,10%,-23%,?,15%,-41%
COc1cccc(Cn2c(CNS(=O)(=O)c3ccc(F)c(Cl)c3)nc3cccnc32)c1,.,3%,-19%,.,36%[57 µM],3%[59 µM]
SMILES,Sfp inh,BAZ2B inh,JMJD2A Tudor inh,L3MBTL1 block,HP1b binding inh,G9a block
Cc1ccc(S(=O)(=O)N2CCCC2)cc1[N+](=O)[O-],16%,5%,-18%,-2%,20%,33%[59 µM]
O=C(Nc1ccc(OCc2cc(=O)n3ccsc3n2)cc1)c1ccc(F)cc1,.,-2%,-3%,.,25%,-2%[59 µM]
O=C(O)CN1CCN(Cc2ccccc2Cl)C1=O,10%,3%,-28%,0%,12%,8%
CCN(CC)C(=O)c1sc2c(c1C)c(=O)n(CCc1ccccc1)c(=O)n2Cc1cc(C)ccc1C,.,0%,-25%,.,15%,10%[59 µM]
C=CCSc1nnc(-c2cccc3ccccc23)o1,.,.,13µM*,7.9µM*,52%,.
O=C(NCc1ccco1)c1ccc(-c2ccc(Cl)cc2)o1,12%,?,-35%,-11%,-13%,50µM*
Cn1ncc(Cl)c1C(=O)Nc1cccc(Cl)c1,20µM*,13%,89µM*,-3%,-20%,2.8µM*
CCOC(=O)C(C)Oc1ccc2c(-c3cccc([N+](=O)[O-])c3)cc(=O)oc2c1 (centres undefined),-6%,-13%,-25%,-6%,6%,35µM*
COc1cc(/C=C/c2ccc(O)cc2)cc(OC)c1,56µM*,-34%,-29%,.,-17%,2%[59 µM]
Cc1ccc(-n2c(SCC(N)=O)nnc2-c2ccccn2)cc1,-2%,25µM*,?,.,36%,11%[12.7 µM]
CC(C)=NNc1ncnc2nc[nH]c12,.,.,25µM*,.,34%,.
O=C(Oc1nsnc1N1CCOCC1)c1ccccc1,-29%,-4%,-35%,.,-23%,35µM*
c1ccc(-c2cc(NCCN3CCCCC3)c3ccccc3n2)cc1,-4%,-21%,-14%,.,21%,40µM*
COc1cccc(NC(=O)CSC2=Nc3ccccc3C3=NC(CCC(=O)NC4CCCCC4)C(=O)N23)c1 (centres undefined),.,-5%,-18%,.,-1%,23%[59 µM]
OB(O)O,17%,.,.,.,.,27%[59 µM]
COc1ccc(Nc2cc(C)nc3nc(C)nn23)cc1Cl,-18%,15%,-4%,.,52%,89µM*
